“And” between values parts separate entries of the source, which are not always exact repeats. Equal values may be shown once. Results filed as inconclusive are left out. More than one record can exist for a structure, and the calls need not agree. The source made the active and inactive calls. Unless noted, the call rests on the fitted dose curve; in most records, active means well fitted curve in the direction sought with a large enough effect; inconclusive means small, poorly fitted or top-dose-only effect, or another doubt; inactive means no such curve, though single readings can be large; an effect the other way counts as inactive or inconclusive.
How the values were obtained:
[1] = Cell Viability - BJ (AID 421; calls by dose curve;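 further: potency means the concentration at half of the fitted maximal effect; cells exposed to compound for 40 hours at 37 °C before readout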); settings: BJ fibroblast viability, qHTS
Method in brief: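 Luminescent ATP signal (CellTiter-Glo, 20 min at room temperature) served as the read-out of viable BJ cells after 40 hours of compound treatment. Responses were scaled between DMSO and 100 uM tamoxifen, and AC50 values were obtained by Hill modeling.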

[2] = Cell Viability - Jurkat (AID 426;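 active means dose-dependent loss of cell ATP signal giving a full or clear fitted curve, ranked by lower potency value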;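 further: potency means the concentration at half of the fitted maximal effect; cells exposed to compound for 40 hours at 37 °C before ATP read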); settings: qHTS
Method in brief: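 Cells of the human T-cell leukemia line Jurkat (E6-1) are seeded at 5000 per well, treated with compound across a concentration range for 40 hours at 37 °C, then lysed with CellTiter-Glo; luminescence reports ATP.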

[3] = Cell Viability - Hek293 (AID 427;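 active means compounds whose dose-response curve shows a full or clear partial loss of cell viability, called from curve shape rather than a numeric limit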;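 further: potency means the concentration at half of the fitted maximal effect; cells exposed to compound for 40 hours at 37 °C before reading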); settings: qHTS
Method in brief: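 Luminescent ATP read-out (CellTiter-Glo, 20 min RT) after 40 hr compound exposure at 37 °C in complete medium. Signal normalized to DMSO (basal) and 100 uM tamoxifen (100% inhibition); concentration-response fitted with the standard Hill equation to give AC50.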

[4] = Cell Viability - HepG2 (AID 433; calls by dose curve;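 further: potency means the concentration at half of the fitted maximal effect; potency for ATP loss meaning cytotoxicity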); settings: qHTS
Method in brief: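 ATP luminescence (CellTiter-Glo) after 40 h compound exposure, 37 °C, HepG2, 1500 cells/well, complete medium. Normalized: DMSO = basal, 100 uM tamoxifen = 100% inhibition. AC50 via standard Hill equation.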

[5] = Cell Viability - MRC5 (AID 434; calls by dose curve;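 further: potency means the concentration at half of the fitted maximal effect; potency reflects cytotoxicity seen as loss of intracellular ATP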); settings: MRC5 lung fibroblast viability, qHTS
Method in brief: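 AC50 values come from Hill-equation fits of intracellular ATP loss, measured by CellTiter-Glo luminescence. Normal lung fibroblasts (MRC5) had 40 hr compound treatment at 37 C, normalized between DMSO and 100 uM tamoxifen.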

[6] = molecular target: Mitogen-activated protein kinase 10 (Mus musculus) (UniProt Q61831); test: JNK3 AlphaScreen Assay (AID 530; active means well fitted curve in either direction with a large enough effect, not every such curve was filed as active;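 further: kinase came from lysate of stimulated human HepG2 cells; signal reports phosphorylation of biotinylated GST-cJun 1-79 at Ser73 with 10 µM ATP; on the % scale 0 is the no-effect control and ±100 the full control effect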); settings: JNK3 lysate, c-Jun phosphorylation; series mostly up to 57.1 µM
Method in brief: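 qHTS titrations with 15 min compound pre-incubation before adding ATP (10 uM final). Read-out: AlphaScreen of Ser73-phosphorylated biotin-GST-cJun using HepG2 lysate JNK3 activated by IL-1β and TNFα.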

[7] = Cell Viability - N2a (AID 540); settings: N2a mouse neuroblastoma cell viability; series mostly up to 92.2 µM;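 further: plate controls were DMSO alone for no effect and tamoxifen control for full effect; nearly all actives have a fitted effect of over 45% in size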
Method in brief: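 Cytotoxicity was scored as loss of cellular ATP in N2a cells, a mouse neuroblastoma line. Compounds are applied in a qHTS concentration series for 40 hr at 37 °C.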

[8] = Cell Viability - NIH 3T3 (AID 541); settings: NIH 3T3 cell viability, qHTS; at 92.2 µM (top of the series);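 further: plate controls were DMSO alone for no effect and tamoxifen positive control for full effect; nearly all actives have a fitted effect of over 25% in size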
Method in brief: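 Cells seeded at 1000/well, rested 5 hr at 37 °C, then dosed and incubated 40 hr at 37 °C. CellTiter-Glo added, 20 min room temperature, luminescence read. AC50 by Hill fit.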

[9] = Cell Viability - HUV-EC-C (AID 542); settings: HUV-EC-C endothelial cell viability, qHTS; series mostly up to 92.2 µM; further: nearly all actives have a fitted effect of over 35% in size; further: potency means the concentration at half of the fitted maximal effect
Method in brief: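 Cells were seeded at 1000 per well and incubated 5 hr at 37 °C before compound addition. After 40 hr at 37 °C, CellTiter-Glo reagent was added for 20 min and luminescence read. AC50 values came from Hill-equation modelling.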

[10] = Cell Viability - H-4-II-E (AID 543); settings: H-4-II-E rat hepatoma viability; series mostly up to 92.2 µM; further: nearly all actives have a fitted effect of over 35% in size; further: potency means the concentration at half of the fitted maximal effect
Method in brief: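 Cells seeded at 1500 per well and rested 5 hr; compounds added; 40 hr incubation at 37 °C; CellTiter-Glo added, 20 min at room temperature; luminescence read. Hill-equation fits gave AC50.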

[11] = Cell Viability - SH-SY5Y (AID 544); settings: SH-SY5Y neuroblastoma cell viability; series mostly up to 92.2 µM;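 further: 0% = DMSO alone and -100% = 100 µM tamoxifen; nearly all actives have a fitted effect of over 55% in size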
Method in brief: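 Cells were plated at 1500 per well and allowed 5 hr at 37 °C. Compounds were added across a concentration range and incubated 40 hr at 37 °C. CellTiter-Glo was added for 20 min at room temperature before luminescence reading.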

[12] = Cell Viability - Renal Proximal Tubule (AID 545); settings: renal proximal tubule cells viability; series mostly up to 91.7 µM;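 further: 0% = DMSO only and -100% = 100 µM tamoxifen; nearly all actives have a fitted effect of over 40% in size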
Method in brief: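 Rat kidney proximal tubule cells, freshly isolated; 1000 cells/well, 5 hr settle, compound 40 hr 37 °C. CellTiter-Glo 20 min RT, luminescence read. AC50 by standard Hill fit.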

[13] = Cell Viability - Mesenchymal (AID 546); settings: mesenchymal cells viability, qHTS; series mostly up to 91.7 µM;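 further: cells exposed to compound for 40 hours before reading; 0% = DMSO only and -100% = 100 µM tamoxifen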
Method in brief: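 CellTiter-Glo luminescence (intracellular ATP, 20 min room temperature) after 40 hr compound exposure at 37 °C of 1000 glomerulus-derived human kidney mesenchymal cells/well; AC50 values obtained by fitting qHTS concentration-response data to the Hill equation.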

[14] = AP1 Signaling Pathway (AID 357; active means well fitted curve in either direction with a large enough effect, not every such curve was filed as active;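 further: ME-180 reporter cells stimulated with EGF at its EC50 level; on the % scale 0 is the no-effect control and ±100 the full control effect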); settings: ME-180 AP-1-bla reporter, EGF-induced, beta-lactamase ratio, 5 h; series mostly up to 17.2 µM
Method in brief: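 In this screen, ME-180 cells in Opti-MEM with 0.5% dialyzed FBS received EC50 EGF and compound titrations for 5 h. AP-1 reporter beta-lactamase was detected via CCF4 ratio, giving AC50 for positive and negative modulators.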

[15] = molecular target: Cytochrome P450 1A2 (Homo sapiens) (UniProt P05177); test: p450-cyp1a2 (AID 410; calls by dose curve; further: potency means the concentration at half of the fitted maximal effect;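 on activity change, negative = inhibition: -100% = full effect of reference inhibitor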); settings: recombinant CYP1A2, luciferin-ME demethylation, luminescence; series mostly up to 57 µM
Method in brief: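 O-Demethylation of luciferin 6' methyl ether by human CYP1A2 is monitored as luciferase luminescence. Substrate sits at Km (100uM); enzyme is 20nM. Values are scaled to 57 uM furafylline as maximal inhibition.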

[16] = NFAT Signaling Pathway (AID 444; active means well fitted curve in either direction with a large enough effect, not every such curve was filed as active;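 further: carbachol stimulus at about its EC50 of 1 µM final; on the % scale 0 is the no-effect control and ±100 the full control effect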); settings: Jurkat NFAT-bla M1, carbachol, beta-lactamase ratio, 5 h
Method in brief: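 Read-out: CCF4 FRET ratio (460 nm/530 nm) after 1 h RT dye loading, used for %activity and AC50 from titration series. Cells: Jurkat NFAT-β-lactamase/M1 line, treated with compound plus 1 uM carbachol for 5 h, 37 °C.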

[17] = molecular target: Glucocorticoid receptor (Homo sapiens) (UniProt P04150); test: GR-GFP Redistribution (AID 450;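 active means compounds whose dose series gives a full or clear partial fitted curve of increased nuclear translocation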; further: potency means the concentration at half of the fitted maximal effect); settings: U2OS GR-GFP nuclear translocation, laser cytometry, 2 h
[18] = molecular target: Glucocorticoid receptor (Homo sapiens) (UniProt P04150); test: GR-EFC Redistribution (AID 451; calls by dose curve; further: potency means the concentration at half of the fitted maximal effect); settings: CHO-K1 GR-EFC translocation, beta-gal luminescence, 2 h
Method in brief: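 Translocation of GR-ED fusion to nuclear EA restores b-gal, read by luminescence after 1 h room-temperature detection. Engineered CHO-K1 biosensor cells, 1,000/well, exposed 2 h at 37 C to titrations up to 46 uM final.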

[19] = molecular target: 3',5'-cyclic-AMP phosphodiesterase 4B (Homo sapiens) (UniProt Q07343); test: qHTS Assay for Inhibitors of PDE-IV (AID 607; active means well fitted activation curve with a large enough effect in the main read-out, with a control signal flat, not every such curve was filed as active; further: % of control where 0% means no effect); settings: HEK293 ACTOne CNG channel cells, membrane potential fluorescence; series mostly up to 22.9 µM
Method in brief: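 ACTOne HEK293 cells carry a modified cAMP-gated CNG channel and express endogenous PDE4; plated 1000 cells/well, compounds up to 22.9 uM final. Membrane-potential dye fluorescence (ex 535/em 590) was read; parental cells received 10 uM forskolin + 100 uM RO 20-1724.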

[20] = Stat Signaling Pathway (AID 446; active means well fitted curve in either direction with a large enough effect, not every such curve was filed as active;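 further: ME-180 cervical cancer cells given 40 pM IL-6 alongside compound; SIE-controlled beta-lactamase reporter measured as 460/530 nm FRET emission ratio; on the % scale 0 is the no-effect control and ±100 the full control effect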); settings: ME-180 (cervical carcinoma) SIE beta-lactamase reporter, IL-6 stimulated, 5 h; series mostly up to 17.2 µM
Method in brief: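 Compound effects on IL-6-induced STAT reporter activity were measured in ME-180 cells. After overnight culture, cells were co-treated with 40 pM IL-6 for 5 hrs before beta-lactamase substrate loading at room temperature.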

Chain of Cytochrome P450 1A2 (Homo sapiens) (P05177 whole entry, looked up): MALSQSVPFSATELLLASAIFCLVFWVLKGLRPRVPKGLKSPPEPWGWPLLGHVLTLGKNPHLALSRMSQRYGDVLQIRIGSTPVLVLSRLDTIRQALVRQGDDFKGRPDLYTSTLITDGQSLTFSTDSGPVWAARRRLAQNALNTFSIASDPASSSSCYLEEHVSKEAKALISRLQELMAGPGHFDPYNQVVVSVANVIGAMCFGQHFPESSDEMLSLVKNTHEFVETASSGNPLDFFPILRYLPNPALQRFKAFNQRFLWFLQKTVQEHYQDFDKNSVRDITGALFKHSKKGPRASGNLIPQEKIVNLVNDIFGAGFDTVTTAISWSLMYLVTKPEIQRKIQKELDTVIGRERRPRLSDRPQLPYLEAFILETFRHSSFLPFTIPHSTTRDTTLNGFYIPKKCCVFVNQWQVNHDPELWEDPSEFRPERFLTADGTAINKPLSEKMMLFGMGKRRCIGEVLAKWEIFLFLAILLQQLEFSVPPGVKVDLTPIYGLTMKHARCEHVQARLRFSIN
Chain of 3',5'-cyclic-AMP phosphodiesterase 4B (Homo sapiens) (Q07343 whole entry, looked up): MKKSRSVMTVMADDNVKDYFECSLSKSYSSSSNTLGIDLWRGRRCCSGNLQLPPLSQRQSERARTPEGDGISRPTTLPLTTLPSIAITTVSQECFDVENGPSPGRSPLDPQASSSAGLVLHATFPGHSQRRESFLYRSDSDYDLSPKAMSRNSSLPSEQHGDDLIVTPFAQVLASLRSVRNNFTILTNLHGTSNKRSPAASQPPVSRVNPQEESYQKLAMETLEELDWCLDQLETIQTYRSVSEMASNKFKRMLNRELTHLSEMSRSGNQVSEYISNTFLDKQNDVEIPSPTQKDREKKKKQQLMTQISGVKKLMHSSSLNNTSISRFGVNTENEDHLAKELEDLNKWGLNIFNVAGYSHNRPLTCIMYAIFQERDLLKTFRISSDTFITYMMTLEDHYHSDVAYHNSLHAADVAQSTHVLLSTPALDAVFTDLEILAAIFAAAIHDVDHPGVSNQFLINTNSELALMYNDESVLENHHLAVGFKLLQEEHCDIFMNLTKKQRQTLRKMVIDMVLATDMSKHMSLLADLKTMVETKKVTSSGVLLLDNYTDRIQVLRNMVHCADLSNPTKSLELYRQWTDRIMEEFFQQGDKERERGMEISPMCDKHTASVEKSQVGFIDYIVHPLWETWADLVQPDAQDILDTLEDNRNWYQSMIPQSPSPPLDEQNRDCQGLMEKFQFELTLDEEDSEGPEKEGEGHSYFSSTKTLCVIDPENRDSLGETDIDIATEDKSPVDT
Chain of Glucocorticoid receptor (Homo sapiens) (P04150 whole entry, looked up, the tested form may be a part): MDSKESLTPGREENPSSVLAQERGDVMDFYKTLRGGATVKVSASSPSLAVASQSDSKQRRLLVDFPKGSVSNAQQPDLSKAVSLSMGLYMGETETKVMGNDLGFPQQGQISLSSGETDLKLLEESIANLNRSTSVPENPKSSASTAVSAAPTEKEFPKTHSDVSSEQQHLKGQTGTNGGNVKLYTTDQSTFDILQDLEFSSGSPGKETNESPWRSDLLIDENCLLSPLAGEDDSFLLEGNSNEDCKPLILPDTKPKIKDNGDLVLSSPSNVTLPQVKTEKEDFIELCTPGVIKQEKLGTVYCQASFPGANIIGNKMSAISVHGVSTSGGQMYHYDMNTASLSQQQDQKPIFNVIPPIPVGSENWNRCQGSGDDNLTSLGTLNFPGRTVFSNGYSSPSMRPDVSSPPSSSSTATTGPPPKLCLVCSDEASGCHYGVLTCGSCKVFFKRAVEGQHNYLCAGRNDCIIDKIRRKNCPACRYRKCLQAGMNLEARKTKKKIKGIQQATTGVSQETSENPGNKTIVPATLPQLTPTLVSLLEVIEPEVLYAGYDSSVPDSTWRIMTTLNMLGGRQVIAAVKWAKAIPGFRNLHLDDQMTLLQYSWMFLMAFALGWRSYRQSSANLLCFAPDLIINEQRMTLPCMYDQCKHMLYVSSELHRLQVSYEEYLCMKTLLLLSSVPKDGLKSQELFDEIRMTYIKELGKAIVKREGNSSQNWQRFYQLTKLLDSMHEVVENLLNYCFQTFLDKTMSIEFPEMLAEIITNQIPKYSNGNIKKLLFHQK

CCC(C)(C)c1ccc(O)cc1
inactive: Potency [1] > 92 µM | Potency [2] > 92 µM | Potency [3] > 92 µM | Potency [4] > 92 µM | Potency [5] > 92 µM | outcome [6] | outcome [7] | activity change, negative = cytotoxicity [8] -23.4% | Potency [9] | Potency [10] | Potency [11] | outcome [12] | outcome [13]

NCCc1ccc(O)cc1
active: activity change, negative = cytotoxicity [8] -149%
inactive: outcome [14] | Potency [15] | Potency [1] > 92 µM | Potency [2] > 92 µM | Potency [3] > 92 µM | Potency [4] > 92 µM | Potency [5] > 92 µM | activity change, negative = inhibition ([16]; at 38 µM (top of the series)) 5.43% | Potency [17] > 46 µM | Potency [18] > 46 µM | outcome [6] | outcome [7] | Potency [9] | Potency [10] | Potency [11] | outcome [12] | outcome [13] | outcome [19]

CCC1(CC)C(=O)C=CNC1=O
inactive: outcome [14] | Potency [15] | activity change, negative = inhibition ([16]; at 17.2 µM (top of the series)) -4.7% | outcome [20] | Potency [17] > 20.6 µM | Potency [18] > 20.6 µM | outcome [6] | outcome [19]

Nc1ccccc1C(=O)O
inactive: Potency [1] > 92 µM | Potency [2] > 92 µM | Potency [3] > 92 µM | Potency [4] > 92 µM | Potency [5] > 92 µM | outcome [6] | outcome [7] | activity change, negative = cytotoxicity [8] -17.8% | Potency [9] | Potency [10] | Potency [11] | outcome [12] | outcome [13]

COC(=O)C(c1ccccc1)C1CCCCN1 (stereo not given)
inactive: Potency [1] > 92 µM | Potency [2] > 92 µM | Potency [3] > 92 µM | Potency [4] > 92 µM | Potency [5] > 92 µM | outcome [6] | outcome [7] | activity change, negative = cytotoxicity [8] -13.4% | Potency [9] | Potency [10] | Potency [11] | outcome [12] | outcome [13]

Clc1ccc(C(c2ccc(Cl)cc2)C(Cl)(Cl)Cl)cc1
inactive: Potency [1] > 92 µM | Potency [4] > 92 µM | Potency [5] > 92 µM | activity change, negative = cytotoxicity [8] -24.2% | Potency [11] | outcome [12]
active: Potency [9] 50.1 µM

CCCC(C)(COC(N)=O)COC(N)=O
inactive: Potency [1] > 92 µM | Potency [2] > 92 µM | Potency [3] > 92 µM | Potency [4] > 92 µM | Potency [5] > 92 µM | outcome [7] | activity change, negative = cytotoxicity [8] -19.1% | Potency [9] | Potency [10] | Potency [11] | outcome [12] | outcome [13]

C[C@]12CCC(=O)C=C1CC[C@@H]1[C@@H]2CC[C@]2(C)C(=O)CC[C@@H]12
active: Potency [3] 36.7 µM | activity change, negative = cytotoxicity [8] -137% and -117% | Potency [10] 25.1 µM
inactive: outcome [14] | Potency [1] > 92 µM | Potency [2] > 92 µM | Potency [4] > 92 µM | Potency [5] > 92 µM | activity change, negative = inhibition ([16]; at 17.2 µM (top of the series)) 7.44% | outcome [20] | outcome [6] | outcome [7] | Potency [9] | Potency [11] | outcome [12] | outcome [13]

CC(C)NC(C)C
inactive: Potency [1] > 92 µM | Potency [2] > 92 µM | Potency [3] > 92 µM | Potency [4] > 92 µM | Potency [5] > 92 µM | outcome [6] | outcome [7] | activity change, negative = cytotoxicity [8] -15.2% | Potency [9] | Potency [10] | Potency [11] | outcome [12] | outcome [13]

O=C(CCCN1CCC2(CC1)C(=O)NCN2c1ccccc1)c1ccc(F)cc1
inactive: outcome [14] | activity change, negative = inhibition ([16]; at 17.2 µM (top of the series)) -4.55% | activity change, negative = inhibition ([16]; at 38 µM (top of the series)) 10.5% | Potency [17] > 46 µM and > 20.6 µM | Potency [18] > 46 µM and > 20.6 µM | outcome [6] | outcome [19]
inactive and 25.1 µM (active): Potency [15]

COc1c2c(cc3c1OCO3)CCN(C)C2
inactive: outcome [14] | activity change, negative = inhibition ([16]; at 17.2 µM (top of the series)) -27% | outcome [20] | Potency [17] > 20.6 µM | Potency [18] > 20.6 µM | outcome [6] | outcome [19]
active: Potency [15] 2 µM

Clc1cccc(SC2CCNCC2)n1
inactive: outcome [6]

Nc1ccccc1
inactive: Potency [1] > 92 µM | Potency [2] > 92 µM | Potency [3] > 92 µM | Potency [4] > 92 µM | Potency [5] > 92 µM | outcome [6] | outcome [7] | activity change, negative = cytotoxicity [8] -16.9% | Potency [9] | Potency [10] | Potency [11] | outcome [12] | outcome [13]

C#C[C@]1(O)CC[C@H]2[C@@H]3CCC4=CC(=O)CC[C@]4(C)[C@H]3CC[C@@]21C
active: Potency [17] 0.338 µM
inactive: outcome [14] | activity change, negative = inhibition ([16]; at 17.2 µM (top of the series)) 2.09% | outcome [20]

CN1C[C@H](C(=O)N[C@]2(C)O[C@@]3(O)[C@@H]4CCCN4C(=O)[C@H](Cc4ccccc4)N3C2=O)C=C2c3cccc4[nH]cc(c34)C[C@H]21
inactive: Potency [1] > 92 µM | Potency [4] > 92 µM | Potency [5] > 92 µM | outcome [6] | outcome [7] | Potency [9] | outcome [12]
active: Potency [2] 56.2 µM

C[N+]1(C)[C@@H]2CC(OC(=O)[C@H](CO)c3ccccc3)C[C@H]1[C@@H]1O[C@@H]12 (stereo not given in full)
inactive: outcome [14] | outcome [20] | Potency [17] > 20.6 µM
active: activity change, negative = inhibition ([16]; at 17.2 µM (top of the series)) -68.4%

Reference: PubChem BioAssay (NCATS)
